Assay results published in the supplement of paper PMC10849652.
The full data set covers some 8,800 targets. This sample favours those with a hit. About 0.5% of all pairs of compound and target were hits.

These targets were tested with NC1(c2ccc(-c3nc4ccn5c(=O)[nH]nc5c4cc3-c3ccccc3)cc2)CCC1 (assay: log2 fold change, soluble protein after heating vs DMSO (PISA); higher = thermal stabilisation; K562 lysate, 10 uM; active = over 0.2 and 3.5 SD of the protein, either way, in both replicates (recomputed)).
In short: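 Following dounce homogenisation of K562 pellets in PBS pH 7.4 with 1 mM MgCl2, crude extract at 1 mg/mL protein was incubated for 30 min with 10 μM compound. Aliquots were then heated for 3 min over 48°C-58°C and pooled, NP-40 was added to 0.5% at 4°C, and soluble protein was recovered as the supernatant at 21,000xg for 90 min. Channel-sum-equalised TMTpro 16plex LC-MS/MS quantified this protein. Each value, from duplicates, is a log-two fold change in thermal stability relative to solvent controls.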

Chain of UniProt Q9NZJ5 (Q9NZJ5 whole entry, looked up): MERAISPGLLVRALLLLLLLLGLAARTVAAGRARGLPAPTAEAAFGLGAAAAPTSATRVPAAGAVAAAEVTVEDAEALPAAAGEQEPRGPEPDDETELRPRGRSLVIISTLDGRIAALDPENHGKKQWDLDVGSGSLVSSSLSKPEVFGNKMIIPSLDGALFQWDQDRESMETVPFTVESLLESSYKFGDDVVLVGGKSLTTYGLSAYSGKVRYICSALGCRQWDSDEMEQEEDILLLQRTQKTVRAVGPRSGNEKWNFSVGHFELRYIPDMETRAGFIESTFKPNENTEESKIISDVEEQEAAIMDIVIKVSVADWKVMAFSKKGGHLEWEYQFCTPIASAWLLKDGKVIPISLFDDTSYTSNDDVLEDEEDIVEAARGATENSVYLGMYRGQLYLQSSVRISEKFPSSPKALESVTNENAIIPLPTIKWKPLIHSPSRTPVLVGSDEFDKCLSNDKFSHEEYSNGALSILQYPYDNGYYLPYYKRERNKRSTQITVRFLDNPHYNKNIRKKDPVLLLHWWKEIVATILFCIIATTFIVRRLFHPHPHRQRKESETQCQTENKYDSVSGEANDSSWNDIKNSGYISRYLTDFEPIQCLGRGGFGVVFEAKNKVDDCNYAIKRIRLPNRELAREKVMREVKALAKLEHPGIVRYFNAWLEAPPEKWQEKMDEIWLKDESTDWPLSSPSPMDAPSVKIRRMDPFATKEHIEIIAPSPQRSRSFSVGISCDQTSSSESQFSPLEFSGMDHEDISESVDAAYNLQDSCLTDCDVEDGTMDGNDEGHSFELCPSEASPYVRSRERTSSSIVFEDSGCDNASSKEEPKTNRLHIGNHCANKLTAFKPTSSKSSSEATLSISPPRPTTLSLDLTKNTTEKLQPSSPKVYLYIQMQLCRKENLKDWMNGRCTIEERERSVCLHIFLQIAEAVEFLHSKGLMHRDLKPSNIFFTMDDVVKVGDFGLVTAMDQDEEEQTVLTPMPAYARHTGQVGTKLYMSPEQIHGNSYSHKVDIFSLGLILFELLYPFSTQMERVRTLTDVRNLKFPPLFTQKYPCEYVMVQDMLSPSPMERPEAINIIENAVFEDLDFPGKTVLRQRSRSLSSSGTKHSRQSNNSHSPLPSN
Chain of UniProt P58012 (P58012 whole entry, looked up): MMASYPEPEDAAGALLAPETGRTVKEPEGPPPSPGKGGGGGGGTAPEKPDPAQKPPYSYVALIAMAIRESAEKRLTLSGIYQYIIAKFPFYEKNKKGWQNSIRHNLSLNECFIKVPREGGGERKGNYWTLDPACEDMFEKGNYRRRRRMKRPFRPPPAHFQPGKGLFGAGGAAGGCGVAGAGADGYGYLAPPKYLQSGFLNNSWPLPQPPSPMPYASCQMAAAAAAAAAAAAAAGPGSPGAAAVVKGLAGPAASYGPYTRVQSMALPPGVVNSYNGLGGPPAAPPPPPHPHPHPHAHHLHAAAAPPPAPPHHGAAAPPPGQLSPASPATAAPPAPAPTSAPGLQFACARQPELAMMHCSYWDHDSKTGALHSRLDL
Chain of UniProt P28676 (P28676 whole entry, looked up): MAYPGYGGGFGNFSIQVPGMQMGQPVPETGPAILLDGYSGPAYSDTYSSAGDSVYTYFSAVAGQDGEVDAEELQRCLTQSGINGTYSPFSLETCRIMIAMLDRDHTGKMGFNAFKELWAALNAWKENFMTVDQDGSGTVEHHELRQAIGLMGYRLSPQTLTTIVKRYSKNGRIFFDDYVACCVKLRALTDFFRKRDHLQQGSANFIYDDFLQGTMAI
Chain of UniProt Q9P0K8 (Q9P0K8 whole entry, looked up): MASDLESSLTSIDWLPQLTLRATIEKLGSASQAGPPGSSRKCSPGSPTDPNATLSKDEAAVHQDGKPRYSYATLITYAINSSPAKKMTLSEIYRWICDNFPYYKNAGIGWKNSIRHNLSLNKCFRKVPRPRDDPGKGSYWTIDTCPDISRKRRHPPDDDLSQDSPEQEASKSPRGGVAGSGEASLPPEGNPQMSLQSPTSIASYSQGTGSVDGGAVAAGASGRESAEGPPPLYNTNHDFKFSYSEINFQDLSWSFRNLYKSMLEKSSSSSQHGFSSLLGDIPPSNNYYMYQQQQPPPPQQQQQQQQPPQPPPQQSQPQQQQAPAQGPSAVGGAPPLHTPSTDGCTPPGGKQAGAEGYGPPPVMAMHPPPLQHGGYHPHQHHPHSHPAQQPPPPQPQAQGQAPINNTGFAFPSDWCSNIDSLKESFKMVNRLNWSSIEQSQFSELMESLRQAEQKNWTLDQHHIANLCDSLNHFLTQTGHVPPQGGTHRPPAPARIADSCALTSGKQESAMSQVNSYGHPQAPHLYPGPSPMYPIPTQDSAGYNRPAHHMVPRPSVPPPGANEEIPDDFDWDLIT
Chain of UniProt O95718 (O95718 whole entry, looked up): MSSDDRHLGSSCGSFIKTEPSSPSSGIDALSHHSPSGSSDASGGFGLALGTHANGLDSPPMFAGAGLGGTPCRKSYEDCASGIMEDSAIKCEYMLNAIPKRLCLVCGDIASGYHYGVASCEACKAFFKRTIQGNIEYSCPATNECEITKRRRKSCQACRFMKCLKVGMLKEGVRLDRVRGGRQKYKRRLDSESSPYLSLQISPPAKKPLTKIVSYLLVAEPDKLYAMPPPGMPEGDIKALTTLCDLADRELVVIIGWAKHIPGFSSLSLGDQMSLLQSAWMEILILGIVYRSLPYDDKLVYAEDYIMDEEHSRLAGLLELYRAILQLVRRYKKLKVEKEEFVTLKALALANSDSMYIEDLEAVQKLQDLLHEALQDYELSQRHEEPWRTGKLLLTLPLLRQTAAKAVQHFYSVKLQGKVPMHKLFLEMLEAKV
Chain of UniProt Q06547 (Q06547 whole entry, looked up): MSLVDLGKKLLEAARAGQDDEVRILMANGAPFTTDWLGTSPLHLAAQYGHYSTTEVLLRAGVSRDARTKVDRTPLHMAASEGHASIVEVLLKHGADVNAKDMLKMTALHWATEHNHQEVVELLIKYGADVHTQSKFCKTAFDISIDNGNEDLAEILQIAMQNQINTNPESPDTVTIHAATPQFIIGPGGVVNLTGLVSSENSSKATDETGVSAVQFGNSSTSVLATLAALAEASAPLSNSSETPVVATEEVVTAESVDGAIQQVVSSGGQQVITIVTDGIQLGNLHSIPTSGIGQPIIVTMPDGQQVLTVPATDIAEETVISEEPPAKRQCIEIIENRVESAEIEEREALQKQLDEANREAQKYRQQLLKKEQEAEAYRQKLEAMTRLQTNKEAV
Chain of UniProt Q9Y2H6 (Q9Y2H6 whole entry, looked up): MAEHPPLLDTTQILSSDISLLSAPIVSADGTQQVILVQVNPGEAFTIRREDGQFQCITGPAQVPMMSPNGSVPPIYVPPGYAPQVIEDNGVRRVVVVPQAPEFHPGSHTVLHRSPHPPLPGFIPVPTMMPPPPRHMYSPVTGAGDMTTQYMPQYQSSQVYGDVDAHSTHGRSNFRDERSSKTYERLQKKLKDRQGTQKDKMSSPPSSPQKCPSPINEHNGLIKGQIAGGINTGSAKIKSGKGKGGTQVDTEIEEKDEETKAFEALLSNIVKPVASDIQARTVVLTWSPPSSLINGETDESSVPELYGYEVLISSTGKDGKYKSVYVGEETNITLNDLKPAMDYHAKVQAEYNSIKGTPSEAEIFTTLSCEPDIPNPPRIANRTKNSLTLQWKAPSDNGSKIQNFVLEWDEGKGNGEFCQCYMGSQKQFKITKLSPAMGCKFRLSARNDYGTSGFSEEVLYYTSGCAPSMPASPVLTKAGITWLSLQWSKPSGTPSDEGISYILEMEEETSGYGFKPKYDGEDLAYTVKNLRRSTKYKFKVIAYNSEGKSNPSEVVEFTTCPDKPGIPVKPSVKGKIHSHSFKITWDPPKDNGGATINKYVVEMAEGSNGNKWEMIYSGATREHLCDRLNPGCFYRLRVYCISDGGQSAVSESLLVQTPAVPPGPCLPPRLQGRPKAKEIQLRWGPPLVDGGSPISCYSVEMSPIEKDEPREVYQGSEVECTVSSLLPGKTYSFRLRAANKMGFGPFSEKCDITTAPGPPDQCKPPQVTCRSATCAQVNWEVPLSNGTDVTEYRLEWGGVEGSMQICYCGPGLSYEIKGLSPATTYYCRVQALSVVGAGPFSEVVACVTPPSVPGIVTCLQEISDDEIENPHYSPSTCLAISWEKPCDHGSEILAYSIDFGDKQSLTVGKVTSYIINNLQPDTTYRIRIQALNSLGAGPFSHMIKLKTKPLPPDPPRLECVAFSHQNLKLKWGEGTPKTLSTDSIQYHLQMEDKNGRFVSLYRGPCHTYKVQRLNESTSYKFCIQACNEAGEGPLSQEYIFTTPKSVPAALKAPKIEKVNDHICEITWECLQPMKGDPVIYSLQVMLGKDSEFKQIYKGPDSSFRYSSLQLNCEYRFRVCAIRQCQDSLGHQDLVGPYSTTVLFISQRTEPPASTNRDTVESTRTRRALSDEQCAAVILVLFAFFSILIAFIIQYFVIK
Chain of UniProt Q8NCA5 (Q8NCA5 whole entry, looked up): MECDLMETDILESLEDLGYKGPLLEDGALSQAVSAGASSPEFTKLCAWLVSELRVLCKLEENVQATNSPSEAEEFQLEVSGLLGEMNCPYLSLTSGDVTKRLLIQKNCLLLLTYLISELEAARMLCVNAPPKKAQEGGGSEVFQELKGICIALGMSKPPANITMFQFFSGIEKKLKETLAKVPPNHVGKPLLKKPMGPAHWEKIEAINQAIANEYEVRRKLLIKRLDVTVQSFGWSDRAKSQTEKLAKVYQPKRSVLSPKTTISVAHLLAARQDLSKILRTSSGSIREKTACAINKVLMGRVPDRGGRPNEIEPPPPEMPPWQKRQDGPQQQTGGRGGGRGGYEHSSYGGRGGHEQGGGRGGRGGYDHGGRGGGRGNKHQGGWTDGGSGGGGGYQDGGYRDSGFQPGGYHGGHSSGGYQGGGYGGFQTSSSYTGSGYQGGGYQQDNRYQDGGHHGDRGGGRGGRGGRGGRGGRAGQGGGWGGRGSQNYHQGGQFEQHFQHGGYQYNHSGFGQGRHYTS
Chain of UniProt Q9NRW4 (Q9NRW4 whole entry, looked up): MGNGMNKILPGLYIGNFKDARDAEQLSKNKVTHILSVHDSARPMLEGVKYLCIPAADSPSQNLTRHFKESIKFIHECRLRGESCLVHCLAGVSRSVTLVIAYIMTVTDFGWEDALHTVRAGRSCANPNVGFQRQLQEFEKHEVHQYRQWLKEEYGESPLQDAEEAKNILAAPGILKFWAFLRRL

log2 fold change, inactive:
DST isoform 3 (UniProt Q03001) -0.071
GCA (UniProt P28676) -0.017
FOXL2 (UniProt P58012) 0.076
EXO5 (UniProt Q9H790) 0.08
GAA (UniProt P10253) -0.003
EID1 (UniProt Q9Y6B2) 0.133
DYNC1I2 isoform 2 (UniProt Q13409) -0.025
FBRSL1, A0A3B3IRR3 0.066
FLT4 (UniProt P35916) 0.106
GABPB1 isoform 3 (UniProt Q06547) -0.016
FAT1 (UniProt Q14517) -0.071
FOXJ2 (UniProt Q9P0K8) -0.111
EPB41 isoform 4 (UniProt P11171) -0.096
FAM204A (UniProt Q9H8W3) 0.098
FYN (UniProt P06241) 0.043
EIF2AK3 (UniProt Q9NZJ5) -0.166
FAM98A (UniProt Q8NCA5) -0.014
GDE1 (UniProt Q9NZC3) -0.022
FNDC3A (UniProt Q9Y2H6) -0.03
DUSP22 isoform 2 (UniProt Q9NRW4) 0.109
DTL (UniProt Q9NZJ0) 0.048
DYRK1A isoform 2 (UniProt Q13627) -0.047
FAT2 (UniProt Q9NYQ8) -0.087
FAM111A (UniProt Q96PZ2) -0.037
FBXO45 (UniProt P0C2W1) -0.002
FAM53B (UniProt Q14153) 0.042
ESRRB isoform 1 (UniProt O95718) 0.182
